In the library only some 0.9% were active in any assay of this set; here they are far more common.
RXFP1 antag = antagonists of human relaxin receptor RXFP1. HEK293-RXFP1, relaxin-stimulated cAMP HTRF, 30 min; stronger effect = lower value. Q9HBX9. activity change, negative = inhibition, % at 57.5 µM. 0.59% of 350,000 active. AID 1259400;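 active means activity change of -60% or lower, but not beyond a set lower limit; inconclusive means change between -60% and -40%, or beyond the set limit; inactive means change above -40%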; further: on the % scale 0 is the no-effect control and ±100 the full control effect
Target sequence (Q9HBX9 whole entry, looked up): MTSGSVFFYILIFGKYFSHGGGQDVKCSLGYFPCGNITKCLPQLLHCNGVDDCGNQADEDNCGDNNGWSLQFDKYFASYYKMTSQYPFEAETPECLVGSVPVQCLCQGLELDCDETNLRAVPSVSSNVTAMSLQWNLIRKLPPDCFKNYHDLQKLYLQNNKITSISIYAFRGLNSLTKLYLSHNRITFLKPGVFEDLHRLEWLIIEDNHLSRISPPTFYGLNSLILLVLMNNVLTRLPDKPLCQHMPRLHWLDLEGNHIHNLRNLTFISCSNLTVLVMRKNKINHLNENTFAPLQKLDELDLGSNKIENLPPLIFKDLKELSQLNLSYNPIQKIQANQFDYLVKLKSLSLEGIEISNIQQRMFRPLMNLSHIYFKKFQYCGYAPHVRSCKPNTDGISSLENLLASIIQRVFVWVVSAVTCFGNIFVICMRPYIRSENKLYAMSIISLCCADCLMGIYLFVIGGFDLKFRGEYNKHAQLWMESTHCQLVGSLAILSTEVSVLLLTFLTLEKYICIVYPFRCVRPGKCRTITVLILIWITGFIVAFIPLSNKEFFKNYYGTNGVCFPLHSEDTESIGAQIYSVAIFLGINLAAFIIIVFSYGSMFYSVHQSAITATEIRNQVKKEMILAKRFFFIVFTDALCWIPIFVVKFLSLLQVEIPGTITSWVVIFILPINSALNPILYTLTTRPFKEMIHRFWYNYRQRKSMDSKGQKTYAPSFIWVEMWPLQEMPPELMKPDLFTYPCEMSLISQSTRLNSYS
RXFP1 ag = activates the human relaxin receptor RXFP1; Q9HBX9; HEK293T-RXFP1 cAMP TR-FRET, 30 min; response scale: percent of porcine relaxin response, buffer zero; Potency, µM (doses to about 57.5 µM), without a hit: at the highest dose activation, most hits filed as activators; 0.3% of 370,000 active; AID 2676; active means well fitted activation curve with a large enough effect; inconclusive means small, poorly fitted or top-dose-only effect; further: potency means the concentration at half of the fitted maximal effect; on the % scale 0 is the no-effect control and ±100 the full control effect; nearly all actives have a fitted effect of over 60% in size
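HEK293T cells stably expressing RXFP1 were pretreated with the PDE4 inhibitor Ro 20174, exposed to compounds for 30 min at 37C, lysed, and cAMP was read by TR-FRET. Data normalized to buffer (basal) and 29 nM porcine relaxin (100%).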
gsp antagonist = antagonists of gsp mutant (McCune-Albright syndrome) | gsp-mutant cells, cAMP HTRF, 30 min | Potency, µM (titrated, usually from 76.9 µM), without a hit: top-dose activity change, negative = inhibition, usual class: inhibitors | 0.4% of 340,000 active | AID 624288; calls by dose curve; cell line not stated here;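 further: intracellular cAMP measured with PDE inhibitor Ro 20-1724 present during compound exposure; potency means the concentration at half of the fitted maximal effect; on the % scale 0 is the no-effect control and ±100 the full control effect; nearly all actives have a fitted effect of over 65% in size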
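Cells, 2000/well, grown 16–24 h in DMEM 10% FBS with 0.5 mg/ml G418, then compounds plus […] (300 uM addition stock), 30 min at 37C. cAMP read by HTRF (cAMP-d2 and anti-cAMP antibody-K in lysis buffer) after 30 min RT.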
gsp agonist = agonists of gsp mutant (McCune-Albright syndrome) | gsp mutant cells, cAMP HTRF, 30 min | Potency, µM (series often up to 76.9 µM), for inactives: top-dose activation (cAMP increase), usual class: activators | 0.13% of 340,000 active | AID 624287; active means well fitted activation curve with a large enough effect; inconclusive means small, poorly fitted or top-dose-only effect, or another doubt; inactive means no such curve, though single readings can be large or run the other way; cell line not stated here;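 further: phosphodiesterase inhibitor Ro 20-1724 added with compounds to block cAMP breakdown; potency means the concentration at half of the fitted maximal effect; nearly all actives have a fitted effect of over 60% in size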
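Cells stably selected in G418 were plated at 2000/well, grown 16-24 hr, then given compounds in DMSO with the PDE inhibitor […] (300 uM solution added) for 30 min at 37C; cAMP was read by HTRF.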
* marks the source's active call; other numbers are inactive results; ? = inconclusive; / = no result given; [ ] = remark or other dose.

SMILES	RXFP1 antag	RXFP1 ag	gsp antagonist	gsp agonist
CCCCOc1ccc(C(=O)NCC(=O)N2CCN(C/C=C/c3ccccc3)CC2)cc1	-5	/	/	-31%
Sc1ccccc1Cl	-6	/	/	/
Cc1ccc(-c2cc(-c3ccc(C)cc3)[n+](-c3ccccc3)c(-c3ccc(C)cc3)c2)cc1	/	0%	-23%	/
CCc1cc2c(s1)N(CC(=O)OC)C(=O)CN=C2c1ccccc1OC	-3	0%	-6%	0%
CC(C)(C)NS(=O)(=O)c1ccc(OCC(=O)N2CCN(Cc3ccccc3)CC2)cc1	-5	-1%	-1%	-4%[15.4 µM]
CCc1ccc(CN2CCN(Cc3ccc(SC)cc3)CC2)cc1	-62*	0%	7%	3%[15.4 µM]
O=C(O)CNC1c2ccccc2CSc2ccccc21 (centres undefined)	-63*	/	-11%	10%
C[C@]12CC[C@H]3[C@@H](CCC4=CC(=O)CC[C@@H]43)[C@@H]1CC[C@@H]2OC(=O)CCC1CCCCC1	-11	/	/	/
COc1ccc(C(=O)C2CCCN(Cc3ccon3)C2)c(OC)c1 (centres undefined)	1	4%	50µM*	4%
CCN(CC)c1ccc(/C=C2\C(=O)NC(=O)N(Cc3ccco3)C2=O)cc1	-66*	7%	-21%	-37%
CC(=O)OCC1=C(C(=O)O)N2C(=O)[C@@H](N)[C@H]2SC1	5	/	/	/
Cn1c(O)c(N=Nc2cccc(S(=O)(=O)N3CCOCC3)c2)c(=O)n(C)c1=O	4	10µM*	30%	?
Cc1nc2ccccc2c(=O)n1-c1ccc(Br)cn1	1	2%	8%	3%[15.4 µM]
O=C(O)c1cccc2c1NC(c1cccc([N+](=O)[O-])c1)C1CC(Sc3ccccc3[N+](=O)[O-])C(Cl)C21 (centres undefined)	-4	2%	?	-16%
COc1ccc(-n2c(O)c(/C=C3\C=Nc4ccc(Br)cc43)c(=O)[nH]c2=O)c(OC)c1	-71*	-3%	-18%	?
CCc1ccc(C2CCNCC2)cc1	-6	/	/	/
O=C(c1ccc2c(c1)OCO2)C1CCCN(Cc2ccc(F)c(F)c2)C1 (centres undefined)	-22	1%	-11%	-8%
O=c1oc2ccccc2c(O)c1[C@H]1c2ccc(O)cc2Oc2c1c(=O)oc1ccccc21	0	18µM*	5%	21%
COc1cccc(CNC(=O)c2cccc(S(=O)(=O)N3CCN(C)CC3)c2)c1	-18	-1%	6%	-64%
Nc1ccccc1C(=O)OCC(O)CO (centres undefined)	-3	/	/	/
CCc1ccc(N2C(=O)NC(=O)/C(=C\C=C\c3ccco3)C2=O)cc1	-27	1%	-13%	0%
Clc1ccccc1N1CCNCC1	9	/	/	/
CN1CCC(N(Cc2ccccc2)c2ccccc2)CC1	-7	/	/	/
CCN(CC)c1ccc(/C=C2/C(=O)NC(=O)N(CC3CCCO3)C2=O)cc1 (centres undefined)	18	-2%	-25%	0%
O=c1c(C2CC(c3ccc(-c4ccc(Br)cc4)cc3)Cc3ccccc32)c(O)sc2ccccc12 (centres undefined)	-72*	/	/	/
SMILES	RXFP1 antag	RXFP1 ag	gsp antagonist	gsp agonist
O=[N+]([O-])c1ccc(C[n+]2c(-c3ccccc3)cc(-c3ccccc3)cc2-c2ccccc2)cc1	/	-1%	0%	-50%
CCON=C(CC)C1=C(O)CC(c2c(C)cc(C)cc2C)CC1=O (centres undefined)	-34	/	/	/
Cc1cc2c(C(F)(F)F)cc(=O)oc2c2c1NCCC2	1	4%	1%	16µM*
O=C(Nc1ccc(Oc2ccc(Cl)cc2)c(Cl)c1)c1cc(I)cc(I)c1O	-92*	2%	?	/
O=[N+]([O-])c1cc(Cl)c(O)c(-[n+]2c(-c3ccccc3)cc(-c3ccccc3)cc2-c2ccccc2)c1	-5	0%	13µM*	?
O=C(c1ccc(Cl)cc1)C1CCCN(Cc2ccc3c(c2)OCCO3)C1 (centres undefined)	-73*	0%	7%	-5%[15.4 µM]
COc1ccc(C(c2ccc(OC)cc2)C(Cl)(Cl)Cl)cc1	-93*	1%	-22%	/
CN(C(=O)c1cccc(N2C(=O)C3C4C=CC(C4)C3C2=O)c1)C1CCCCC1 (centres undefined)	-23	0%	3%	0%
O=C(O)c1ccc2c(c1)C1C(Cl)C(Sc3ccccc3[N+](=O)[O-])CC1C(c1cccc([N+](=O)[O-])c1)N2 (centres undefined)	-89*	-1%	-53%	-1%[15.4 µM]
CSc1ccc(CN2CCN(C(=O)COc3ccc(C)cc3)CC2)cc1	-12	2%	0%	3.2µM*
C=CCc1cc(C=C2C(=O)NC(=O)NC2=O)cc(OC)c1OCc1ccc(C(=O)O)cc1	-4	1%	-23%	-1%
O=C1NC(=O)N(Cc2ccccc2)C(=O)/C1=C\c1ccco1	-20	2%	-16%	19%[15.4 µM]
O=c1[nH]c(=S)n(Cc2ccc(F)cc2)c(O)c1C=NCc1ccc2c(c1)OCO2	6	25µM*	9%	?
C[C@]12CC[C@H]3[C@@H](CCC4=CC(=O)CC[C@@]43C)[C@@H]1CC[C@@H]2C(=O)O	-27	/	/	/
CNC(=O)Oc1cc2c(cc1C(C)(C)C)CCC2	-86*	/	-2%	?
c1ccc(-c2cc(-c3ccccc3)[n+](-c3ccccc3)c(-c3ccccc3)c2)cc1	?	7%	50µM*	-5%[15.4 µM]
C#CC(O)(C=CCl)CC (centres undefined)	-8	/	/	/
CCC(=O)O[C@H]1CC[C@H]2[C@@H]3CCC4=CC(=O)CC[C@]4(C)[C@H]3CC[C@]12C	-68*	/	-13%	/
O=C(COc1ccc(S(=O)(=O)N2CCCCC2)cc1)N1CCN(Cc2ccccc2)CC1	5	2%	-16%	32µM*
CCN1CCCC1CNC(=O)C(O)(c1ccccc1)c1ccccc1 (centres undefined)	5	/	/	/
COc1cccc(C(=O)CCN[C@@H](C)[C@H](O)c2ccccc2)c1	20	/	/	/
O=C1NC(=O)N(Cc2ccco2)C(=O)/C1=C/c1cccn1CCOc1ccccc1Cl	-61*	-1%	30%	-8%
COc1ccc(C(O)C(C)NC(C)C(O)c2ccc(OC)cc2)cc1 (centres undefined)	-1	/	1%	26%
Cc1nc2ccccc2c(=O)n1/N=C/c1cc(Br)cc(Br)c1O	-79*	/	?	-1%
Cn1cccc1/C=C1/C(=O)NC(=O)N(Cc2ccc(F)cc2)C1=O	-39	-3%	-11%	-36%
SMILES	RXFP1 antag	RXFP1 ag	gsp antagonist	gsp agonist
O=C(CBr)Nc1ccc(Cl)cc1C(=O)c1ccccc1F	-27	/	/	/
C[n+]1c(-c2ccccc2)cc(-c2ccc(Cl)cc2)cc1-c1ccccc1	-88*	3%	-4%	32%
Cc1ccccc1C1=NCC(=O)N(CC(=O)N2CCCCC2)c2sc(C)c(C)c21	-6	1%	7.1µM*	-29%
CC(C)(C)NC(=O)NC(=O)COC(=O)CNS(=O)(=O)c1ccc(Br)cc1Cl	2	5%	-21%	-67%
Cc1cccc(C2=NCC(=O)N(CC(=O)NCc3ccco3)c3sc4c(c32)CCCC4)c1	-69*	-1%	?	-46%
Cc1csc(=O)n1CCC(=O)OCC(=O)N(C)c1c(N)n(Cc2ccccc2)c(=O)[nH]c1=O	3	/	/	-52%
O=C1NC(=O)N(Cc2ccc(F)cc2)C(=O)/C1=C\C=C\c1ccco1	-70*	1%	6%	27%
Cc1ccccc1CN1C(=O)CN=C(c2ccccc2)c2cc(Cl)ccc21	-95*	1%	/	/

Compound activity from PubChem BioAssay.
